BJeLR viability: BJeLR cell viability loss; BJeLR (HRASV12) viability, CellTiter-Glo ATP luminescence, 48 h; inhibition, % (test concentration not listed); AID 1554; 0.17% of 300,000 active; in the data active = inhibition above about 50%
Mtb hypoxia inh: inhibitors of hypoxia-regulated fluorescent reporter in Mycobacterium tuberculosis; M. tuberculosis hypoxia-regulated fluorescent reporter, fluorescence; fluorescence inhibition, % (concentration not given with the values); 0.1% of 300,000 active; AID 1159583; in the data active = fluorescence inhibition mostly above about 23%, no sharp cut-off; inactive = mostly below about 17%
ugtP null kill: growth inhibition of S. aureus ugtP deletion strain; S. aureus RN4220 ugtP deletion, OD600 growth, 16 h; growth inhibition, % (no concentration beside the values); 0.54% of 330,000 active; AID 1259309; in the data active = growth inhibition above about 68%;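 note: plate controls were untreated wells for no effect and antibiotic for full effect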
CCHFV vOTU inh: blocks the CCHF virus ovarian tumor domain protease | CCHFV vOTU protease, Pep-AMC fluorescence | inhibition, % at 11.5 µM | 0.55% of 370,000 active | AID 651958; in the data active = inhibition above about 30%; note: 0% = vehicle wells with enzyme and 100% = no enzyme wells
RecA splice inh: Mtb RecA intein splicing inhibition; P9WHJ3; cell-free RecA intein splicing, fluorescence; inhibition, % (concentration not given with the values); 0.75% of 290,000 active; AID 2221; in the data active = inhibition above about 30%;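 note: 0% = vehicle wells and 100% = reference inhibitor control wells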
Target sequence (P9WHJ3 whole entry, looked up, canonical isoform): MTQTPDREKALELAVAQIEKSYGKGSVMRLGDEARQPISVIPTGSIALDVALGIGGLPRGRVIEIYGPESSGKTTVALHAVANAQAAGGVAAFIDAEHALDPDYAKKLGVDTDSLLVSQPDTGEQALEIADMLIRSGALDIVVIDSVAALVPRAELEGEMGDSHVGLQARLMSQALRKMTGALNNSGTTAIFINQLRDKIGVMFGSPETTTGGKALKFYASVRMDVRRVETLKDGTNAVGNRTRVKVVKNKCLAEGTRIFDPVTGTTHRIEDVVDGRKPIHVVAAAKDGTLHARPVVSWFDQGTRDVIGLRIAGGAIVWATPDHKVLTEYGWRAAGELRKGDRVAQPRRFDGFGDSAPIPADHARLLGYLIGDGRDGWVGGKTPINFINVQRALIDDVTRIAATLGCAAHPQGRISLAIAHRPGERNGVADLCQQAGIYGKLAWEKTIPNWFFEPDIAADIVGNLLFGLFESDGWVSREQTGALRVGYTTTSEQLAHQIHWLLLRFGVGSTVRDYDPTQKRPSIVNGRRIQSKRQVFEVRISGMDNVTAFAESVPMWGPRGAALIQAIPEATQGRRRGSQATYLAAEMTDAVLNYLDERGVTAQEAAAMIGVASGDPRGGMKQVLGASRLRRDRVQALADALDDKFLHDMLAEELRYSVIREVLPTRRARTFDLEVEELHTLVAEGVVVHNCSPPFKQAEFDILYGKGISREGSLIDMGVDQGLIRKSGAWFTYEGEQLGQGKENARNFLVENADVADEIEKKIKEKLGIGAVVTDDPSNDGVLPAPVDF
RN4220 kill: kills Staphylococcus aureus RN4220 | S. aureus RN4220 growth, OD600, 16 h | inhibition, % (concentration not given with the values) | 0.33% of 330,000 active | AID 1259311; in the data active = inhibition above about 85%;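 note: plate controls were untreated cells for no effect and reference antibiotic for full effect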
* hit, by the source's call; nt = not tested or not shown. Hits are enriched below; roughly 1.6% of the tested compounds scored in any of these assays.

SMILES | BJeLR viability | Mtb hypoxia inh | ugtP null kill | CCHFV vOTU inh | RecA splice inh | RN4220 kill
c1ccc(-c2noc(-c3ccc4c(c3)OCO4)n2)nc1 | 91.6* | 1.5 | 4.0 | -37.0 | -1.9 | 1.2
COC(=O)C1=C(C(=O)OC)C2Nc3ccccc3[C@@]23CC(C(=O)OC)N(C(C)=O)C3=N1 (some centres not stated) | nt | 7.3 | 5.8 | nt | nt | -0.5
Cc1ccc(C)c(-c2nnc(NC(=O)c3ccc([N+](=O)[O-])o3)o2)c1 | 0.8 | nt | 90.0* | 4.2 | -5.9 | 6.1
Cc1ccc(N(CCC#N)C(=O)CCl)cc1C | -3.3 | 38.5* | 3.7 | -15.3 | 56.2* | 6.6
COCCCN1C(=O)CSC1=NS(=O)(=O)c1ccccc1 | nt | 6.3 | 0.6 | nt | nt | 3.0
CC(=O)NC1=NC(=O)C(=CN2CCOCC2)S1 | nt | nt | -3.2 | nt | nt | 2.8
CCN1CCN(C(c2ccc(C(F)(F)F)cc2)c2ccc3cccnc3c2O)CC1 (configuration not stated) | 22.9 | 14.2 | 37.1 | 20.6 | 20.7 | 14.3
CN1CC(=O)N2C3c4ccccc4OCC3C(c3ccccc3)[C@]2(C)C1=O (some centres not stated) | nt | 19.0 | 3.9 | nt | nt | 3.4
C[C@@H]1O[C@@H](O[C@H]2C[C@@H](O)[C@]3(CO)[C@H]4[C@H](O)C[C@]5(C)[C@@H](C6COC(=O)C6)CC[C@]5(O)[C@@H]4CC[C@]3(O)C2)[C@H](O)[C@H](O)[C@H]1O (some centres not stated) | 71.5* | nt | nt | 5.1 | -1.3 | nt
CCNc1nc(NCC)nc(N(n2cnnc2)S(=O)(=O)c2ccc(C)cc2)n1 | 5.2 | 5.6 | 98.7* | -9.2 | 2.9 | 97.4*
O=C(CCl)Nc1cn(-c2ccccc2)nc1-c1ccccc1 | 1.4 | nt | -9.5 | -5.6 | 40.2* | -1.3
O=C(NC(=S)Nc1ccccc1N1CCCC1)c1ccc([N+](=O)[O-])cc1 | 7.3 | -6.0 | 41.6 | 13.9 | 12.2 | 1.9
O=C(O)CSc1nnc(COc2cccc3ccccc23)n1Cc1ccccc1 | -0.3 | -6.5 | 5.9 | 6.6 | 3.4 | 6.1
CC1CN(C(C)CO)C(=O)Cc2cc(NC(=O)Nc3cccc4ccccc34)ccc2OC1CN(C)S(C)(=O)=O (configuration not stated) | nt | 9.4 | -15.1 | nt | nt | 1.4
CN1/C(=C\C=C(/C#N)C(=O)Nc2ccc(Cl)cc2)C(C)(C)c2ccccc21 | 8.1 | nt | nt | -5.2 | -8.0 | nt
Cc1ccc(C)c(NC(=O)CN(C)C(=O)c2ccc(S(=O)(=O)N3CCCCCC3)cc2)c1 | nt | 31.3* | -0.2 | -6.8 | nt | 1.5
CC(=O)c1ccc(NC(=O)c2ccc([N+](=O)[O-])o2)cc1 | -2.7 | 72.5* | 66.2 | 0.7 | 0.6 | 25.5
Cc1ccc(C(=O)NCC#N)cc1 | -13.9 | 1.2 | 8.5 | 1.8 | -0.6 | 0.4
CCCCCOC(=O)C1C2C=C[C@]3(CN(CCCOC)C(=O)C13)O2 (some centres not stated) | nt | 8.1 | -4.6 | nt | nt | 4.9
CCOC(=O)C1C2COc3ccccc3C2N2C(=O)N(c3ccc(C(F)(F)F)cc3)C(=O)[C@@]12C (some centres not stated) | nt | -6.2 | -4.6 | nt | nt | 0.8
Cn1c(COc2cccc3ccccc23)nnc1SCC(=O)OC1CCCCC1 | 9.6 | 11.2 | 92.2* | -1.6 | 14.3 | 96.8*
O=C(Nc1nc(-c2ccccc2)c(-c2ccccc2)o1)c1ccc(F)cc1 | -6.8 | 10.8 | 96.1* | 16.5 | 8.4 | 99.1*
CCCCOc1c(Br)cc(C=NO)cc1OCC | nt | 2.1 | 100.1* | nt | nt | 0.4
O=C(c1ccc(CS(=O)Cc2ccc(Cl)cc2)o1)N1CCN(c2ccccc2F)CC1 (configuration not stated) | -10.5 | -2.9 | 98.8* | 10.4 | 0.5 | -10.3
CCOc1ccccc1-c1c2cc(O)c(=O)cc-2oc2cc(O)c(O)cc12 | nt | 36.9* | -24.1 | nt | nt | 12.6
CC(=O)OCC1=C(C(=O)O)N2C(=O)C(NC(=O)C(C)Cn3nc(C)c(Cl)c3C)C2SC1 (configuration not stated) | -11.0 | -1.9 | 100.7* | -3.3 | -3.0 | 100.3*
O=C(Nc1nnc(-c2cccs2)o1)c1cccc(C(F)(F)F)c1 | -1.3 | -0.7 | 100.0* | 3.3 | 3.3 | 99.7*
O=C(NC1CCCCC1)C(c1ccnc2ccccc12)N1CCc2ccccc2C1 (configuration not stated) | nt | nt | nt | 76.3* | nt | nt
CC1OC(OC2CC(O)C3(CO)C4C(O)CC5(C)C(C6=CC(=O)OC6)CCC5(O)C4CCC3(O)C2)C(O)C(O)C1O (configuration not stated) | nt | nt | nt | 9.7 | nt | nt
